# HDAC3 inhib – HDAC3 deacetylase inhibitors, primary screen, biochemical, fluorescence, cell-free homogeneous | Histone deacetylase 3 (Homo sapiens), O15379 | actives 0.15% (n = 320,000) | inhibition, % at 8.3 µM | recombinant HDAC3, fluorogenic peptide/trypsin coupled; in the data active = inhibition above about 26%, passing the limit was not always enough
# LANA-H2A inh – blockers of LANA interaction with H2A/H2B – biochemical, FP readout, HTS, primary screen; inhibition, % (no concentration beside the values); cell-free LANA-H2A/H2B peptide, fluorescence polarization; AID 2629, 2010; actives 0.6% (n = 320,000); in the data active = inhibition mostly above about 10%, no sharp cut-off; inactive = mostly below about 6.7%
# Fh CTSL1 inh – Fasciola hepatica cathepsin L1 inhibitors, primary screen, counter-screen for PFM18AAP inhibitor project, biochemical, QFRET, fluorogenic peptide substrate; recombinant F. hepatica cathepsin L1, Z-Leu-Arg-MCA fluorescence; actives 0.49% (n = 300,000); inhibition, % at 5.96 µM; AID 1906, 2009;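 active = inhibition above the mean of all tested compounds plus 3 SD, set per screening campaign, cut at about 17% in these data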;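 note: 0% = plate median of test compound wells and 100% = 1 µM Z-Phe-Ala-diazomethylketone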
# m5-HT2A agonist – mouse Htr2a agonists via beta-arrestin recruitment, primary screen, cell-based, luminescence; AID 624169, 2012; activation, % at 7.6 µM; CHO-K1 mHTR2A beta-arrestin complementation; percent of 30 µM serotonin response; 5-hydroxytryptamine receptor 2A (Mus musculus), P35363; actives 0.66% (n = 360,000);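 active = activation above a run cutoff, the mean activation of all tested compounds plus 3 SD, cut at about 14% in these data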;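 note: 0% = plate median of compound wells and 100% = 30 µM serotonin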
# Target sequence (P35363 whole entry, looked up): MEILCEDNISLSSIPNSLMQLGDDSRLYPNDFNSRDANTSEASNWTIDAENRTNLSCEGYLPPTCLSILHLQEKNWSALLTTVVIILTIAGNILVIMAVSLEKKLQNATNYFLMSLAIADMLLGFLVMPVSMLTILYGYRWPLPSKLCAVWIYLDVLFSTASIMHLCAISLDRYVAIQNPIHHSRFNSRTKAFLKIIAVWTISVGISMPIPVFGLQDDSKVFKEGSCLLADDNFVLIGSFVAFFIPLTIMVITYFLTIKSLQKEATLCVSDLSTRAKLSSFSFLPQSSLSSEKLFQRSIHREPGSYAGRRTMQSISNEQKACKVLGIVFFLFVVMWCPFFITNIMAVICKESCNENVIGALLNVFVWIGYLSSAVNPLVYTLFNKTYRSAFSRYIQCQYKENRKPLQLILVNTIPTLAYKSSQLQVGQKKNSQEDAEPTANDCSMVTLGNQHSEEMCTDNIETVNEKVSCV
# * hit, by the source's call; nt = no result shown; + = active, no number. Shown are actives, neighbours in structure and some others; about 1.7% of the full set was active somewhere.
SMILES,HDAC3 inhib,LANA-H2A inh,Fh CTSL1 inh,m5-HT2A agonist
CCO/C(C)=N/Oc1cc(OC)cc(OC)c1,nt,nt,nt,-0.9
CCc1cc(=O)[nH]c(SCC(=O)N2CCC(Cc3ccccc3)CC2)n1,-1.7,2.6,0.2,-9.3
COc1cccc(C(=O)NCC2(c3ccc(OC)c(OC)c3)CCCC2)c1,-3.0,-3.6,-5.0,2.7
CCCCCCC(=O)N(O)C1CC(=O)N(c2ccc(F)cc2)C1=O (configuration not stated),79.0*,1.5,-9.6,4.0
CCCC(C(=O)NC1CCCC1)N(CC1CCCO1)C(=O)CNS(=O)(=O)c1ccc(F)cc1 (configuration not stated),-6.4,7.7,3.7,-2.0
CCOC(=O)C1CCN(C(=O)Cn2cnc3sc(C)c(S(=O)(=O)N4CCC(C)CC4)c3c2=O)CC1,0.4,-6.7,-1.0,-2.0
COc1ccccc1C(=O)NC(CCSC)C(=O)NCC(c1cccs1)N(C)C (configuration not stated),-1.6,2.5,4.0,-0.9
Cc1ccc(NC2=C([N+](=O)[O-])CS(=O)(=O)C2)cc1,5.4,27.9*,-4.5,1.7
C[C@H](CO)N1C[C@H](C)[C@@H](CN(C)C(=O)Nc2ccc(C(F)(F)F)cc2)Oc2ccc(NC(=O)Nc3ccc(C(F)(F)F)cc3)cc2C1=O,35.3*,-1.7,nt,1.7
Cc1nc2nc(CCNS(=O)(=O)c3ccc(Cl)cc3)cn2nc1C,-0.8,0.7,30.1*,-0.7
COCCCNC(=O)CNC(=S)N(Cc1ccc(F)cc1)C1CCCCC1,-1.7,29.8*,-2.9,8.2
Cc1ccc(CN2CC(N3CCCCC3)CS2(=O)=O)cc1 (configuration not stated),nt,nt,nt,0.5
CCCCC(CC)COC(=O)C(C#N)=C(c1ccccc1)c1ccccc1 (configuration not stated),-0.8,14.9*,nt,-0.7
Cc1ncsc1CCOC(=O)c1cccnc1,-6.5,0.5,-0.5,-2.0
O=C(NCc1ccc(F)cc1)c1cc(C2CCCN(C(=O)CCCc3ccccc3)C2)on1 (configuration not stated),nt,nt,nt,-1.3
C[C@@H]1CN([C@H](C)CO)C(=O)c2cc(NC(=O)Nc3ccc4c(c3)OCO4)ccc2O[C@H]1CN(C)Cc1ccncc1,-3.5,+,nt,13.6
Cc1ccc(S(=O)(=O)N2[C@@H](c3ccc(Cl)cc3)C(C(=O)O)=C[C@H]2C(C)(C)C)cc1,6.8,+,nt,9.0
CCCCN(C)C(=O)C1CCC(CNS(=O)(=O)c2ccc3c(c2)CC(C)N3C(=O)C2CC2)CC1 (configuration not stated),-0.1,0.8,3.0,2.9
NC(=S)NNC(=O)c1ccccc1Cl,-5.2,0.5,9.1,-3.8
CCNCCNc1ccc(Cl)cc1[N+](=O)[O-],-4.0,1.6,36.0*,2.0
COc1ccc(C(=O)COC(=O)C(CCSC)NS(=O)(=O)c2ccc(Cl)cc2)cc1 (configuration not stated),12.7,175.5*,-7.5,5.2
CCCC(=O)Oc1ccc(N(C(=O)CCC)S(=O)(=O)c2cccc([N+](=O)[O-])c2)cc1,50.1*,3.1,-5.6,1.3
O=C(Nc1ncccc1O)c1ccc(OCC2CCCO2)cc1 (configuration not stated),68.5*,4.0,-0.4,3.5
CCCCNC(=O)C1C(c2ccc(OC)cc2)=Nc2ccccc2N1C(=O)Cc1cc(OC)cc(OC)c1 (configuration not stated),nt,nt,nt,2.9
CCc1ccc(S(=O)(=O)/N=C2\C=C(Nc3cccc(C(=O)O)c3)C(=O)c3ccccc32)cc1,6.9,-9.6,50.6*,-5.3
CCc1ccc(S(=O)(=O)/N=C2/C=C(Sc3ncn[nH]3)C(=O)c3ccccc32)cc1,9.8,1.0,100.3*,6.5

# Bioassay records (PubChem BioAssay)
